# Source: the supplement of paper PMC8975748
# Where a name gives a salt, the structure may show the parent alone.
# Tested on: Saccharomyces cerevisiae BY4741 SeMeCo community
# Assay: z-score of subpopulation abundance vs DMSO median, subpopulation auxotrophic for LU; higher = larger share of this subpopulation than in DMSO controls
# Conditions: 10 µM; 24 h; SM minimal medium; subpopulation (auxotrophy): LU
# Experimental: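 Fluorescent four-plasmid SeMeCo (self-establishing metabolically cooperating S. cerevisiae BY4741 community; plasmids pH-mRuby2, pL-mWasabi, pU-eCFP, pM-TagRFP657) was grown 24 h in minimal SM medium with each Selleck FDA-approved drug at 10 µM in 384-well plates. Cells were fixed and imaged by high-content confocal microscopy. For each auxotrophic subpopulation (and the prototroph), a z-score gives the deviation from the DMSO vehicle-control population median.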
row,Structure (SMILES),z-score of subpopulation abundance
1,CCOC(=O)C1=C(COCCN)NC(C)=C(C(=O)OC)C1c1ccccc1Cl (stereo not given) [Amlodipine],-7.07
2,CN(Cc1cnc2nc(N)nc(N)c2n1)c1ccc(C(=O)N[C@@H](CCC(=O)O)C(=O)O)cc1 [Methotrexate],-1.77
3,C=C1c2cccc(O)c2C(O)=C2C(=O)[C@]3(O)C(O)=C(C(N)=O)C(=O)[C@@H](N(C)C)[C@@H]3[C@@H](O)[C@H]12 [Methacycline HCl],-0.95
4,CC1=C(C(=O)O)N2C(=O)[C@@H](NC(=O)[C@H](N)C3=CCC=CC3)[C@H]2SC1 [Cefradine],-1.14
5,CC/C=C(\C(=O)N[C@@H]1C(=O)N2C(C(=O)OCOC(=O)C(C)(C)C)=C(COC(N)=O)CS[C@H]12)c1csc(N)n1 [Cefcapene Pivoxil Hydrochloride],0.9
6,CC(=O)NS(=O)(=O)c1ccc(N)cc1 [Sulfacetamide Sodium],0.61
7,C#C[C@]1(O)CC[C@H]2[C@@H]3CCc4cc(OC5CCCC5)ccc4[C@H]3CC[C@@]21C [Quinestrol],1.93
8,Cc1ccc(S(=O)(=O)NC(=O)NN2CC3CCCC3C2)cc1 (stereo not given) [Gliclazide],-0.08
9,COC(=O)C1=C(C)NC(C)=C(C(=O)OCCN2CCN(C(c3ccccc3)c3ccccc3)CC2)C1c1cccc([N+](=O)[O-])c1 (stereo not given) [Manidipine],-1.04
10,CC(=O)[C@H]1CC[C@H]2[C@@H]3CC=C4C[C@@H](O)CC[C@]4(C)[C@H]3CC[C@]12C [Pregnenolone],-0.42
11,COC(=O)Nc1nc2cc([S+]([O-])c3ccccc3)ccc2[nH]1 (stereo not given) [Oxfendazole],0.48
12,Cn1cc(C(=O)[C@@H]2CCc3[nH]cnc3C2)c2ccccc21 [Ramosetron Hydrochloride],0.85
13,CCCCCCCN(CC)CCCC(O)c1ccc(NS(C)(=O)=O)cc1 (stereo not given) [Ibutilide Fumarate],0.14
14,Nc1nc(=O)[nH]cc1F [Flucytosine],0.49
15,CO[C@H]1C[C@@H]2CC[C@@H](C)[C@@](O)(O2)C(=O)C(=O)N2CCCC[C@H]2C(=O)O[C@H]([C@H](C)C[C@@H]2CC[C@@H](O)[C@H](OC)C2)CC(=O)[C@H](C)/C=C(\C)[C@@H](O)[C@@H](OC)C(=O)[C@H](C)C[C@H](C)/C=C/C=C/C=C/1C [Rapamycin (Sirolimus)],3.56
16,N#Cc1ccc2[nH]cc(CCCCN3CCN(c4ccc5oc(C(N)=O)cc5c4)CC3)c2c1 [Vilazodone HCl],-0.14
17,CC1(C)S[C@@H]2[C@H](NC(=O)[C@H](NC(=O)N3CCNC3=O)c3ccccc3)C(=O)N2[C@H]1C(=O)O [Azlocillin sodium salt],-0.34
18,CC1=C(C(=O)O)N2C(=O)[C@@H](NC(=O)[C@H](N)c3ccc(O)cc3)[C@H]2SC1 [Cefadroxil hydrate],-0.23
19,CC[C@H]1OC(=O)C[C@@H](O)[C@H](C)[C@@H](O[C@@H]2O[C@H](C)[C@@H](O[C@H]3C[C@@](C)(O)[C@@H](O)[C@H](C)O3)[C@H](N(C)C)[C@H]2O)[C@@H](CC=O)C[C@@H](C)C(=O)/C=C/C(C)=C/[C@@H]1CO[C@@H]1O[C@H](C)[C@@H](O)[C@@H](OC)[C@H]1OC [Tylosin],0.45
20,COc1cc(NS(=O)(=O)c2ccc(N)cc2)ncn1 [Sulfamonomethoxine],1.01

row,Structure (SMILES),z-score of subpopulation abundance
1,COCC1=C(C(=O)OC(C)OC(=O)OC(C)C)N2C(=O)[C@@H](NC(=O)/C(=N\OC)c3csc(N)n3)[C@H]2SC1 (stereo not given in full) [Cefpodoxime proxetil],0.31
2,CN1C(C(=O)Nc2ccccn2)=C(O)c2sc(Cl)cc2S1(=O)=O [Lornoxicam],-0.21
3,CC/C(=C(/CC)c1ccc(O)cc1)c1ccc(O)cc1 [Diethylstilbestrol],-1.48
4,COc1cccc2c1C(=O)c1c(O)c3c(c(O)c1C2=O)C[C@@](O)(C(=O)CO)C[C@@H]3O[C@H]1C[C@H](N)[C@H](O[C@@H]2CCCCO2)[C@H](C)O1 [Pirarubicin],4.15
5,CCC[C@@H]1C[C@@H](C(=O)N[C@@H]([C@H]2O[C@H](SC)[C@H](O)[C@@H](O)[C@H]2O)[C@@H](C)O)N(C)C1 [Lincomycin Hydrochloride Monohydrate],0.94
6,CN[C@H](CC(C)C)C(=O)N[C@H]1C(=O)N[C@@H](CC(N)=O)C(=O)N[C@H]2C(=O)N[C@H]3C(=O)N[C@H](C(=O)N[C@H](C(=O)O)c4cc(O)cc(O)c4-c4cc3ccc4O)[C@H](O)c3ccc(c(Cl)c3)Oc3cc2cc(c3O[C@@H]2O[C@H](CO)[C@@H](O)[C@H](O)[C@H]2O[C@H]2C[C@](C)(N)[C@H](O)[C@H](C)O2)Oc2ccc(cc2Cl)[C@H]1O [Vancomycin],0.08
7,CN(CCN1CCC(OC(=O)Nc2ccccc2-c2ccccc2)CC1)C(=O)c1ccc(CN2CCC(C(N)=O)CC2)cc1 [Revefenacin],0.12
8,"C[C@H](Nc1ncnc2nc[nH]c12)c1cc2cccc(Cl)c2c(=O)n1-c1ccccc1 [Duvelisib (IPI-145, INK1197)]",1.28
9,COc1cccc2c1C(=O)c1c(O)c3c(c(O)c1C2=O)C[C@@](O)(C(=O)CO)C[C@@H]3O[C@H]1C[C@H](N)[C@@H](O)[C@H](C)O1 [Epirubicin HCl],2.53
10,C#C[C@]1(O)CC[C@H]2[C@@H]3CCC4=Cc5oncc5C[C@]4(C)[C@H]3CC[C@@]21C [Danazol],0.13
11,O=S1(=O)CCN(CN2CCS(=O)(=O)NC2)CN1 [Taurolidine],0.35
12,Cc1cnc(NC(=O)C2=C(O)c3ccccc3S(=O)(=O)N2C)s1 [Meloxicam],-0.98
13,CO/N=C(\C(=O)N[C@@H]1C(=O)N2C(C(=O)O)=C(CSC(=O)c3ccco3)CS[C@H]12)c1csc(N)n1 [Ceftiofur],0.54
14,COC(=O)C1=C(C)NC(C)=C(C(=O)OCCN(C)Cc2ccccc2)C1c1cccc([N+](=O)[O-])c1 (stereo not given) [Nicardipine HCl],0.72
15,CN1[C@@H](CC(=O)c2ccccc2)CCC[C@H]1C[C@H](O)c1ccccc1 [Lobeline hydrochloride],-0.23
16,CCn1cc(C(=O)O)c(=O)c2cc(F)c(N3CCNCC3)nc21 [Enoxacin Sesquihydrate],0.91
17,C[C@H](NCc1ccc(OCc2cccc(F)c2)cc1)C(N)=O [Safinamide],0.99
18,C[C@]1(COc2ccc(N3CCC(Oc4ccc(OC(F)(F)F)cc4)CC3)cc2)Cn2cc([N+](=O)[O-])nc2O1 [Delamanid],0.18
19,COCCOC(=O)C1=C(C)NC(C)=C(C(=O)OC/C=C/c2ccccc2)C1c1cccc([N+](=O)[O-])c1 (stereo not given) [Cilnidipine],0.17
20,Cc1cccc(C)c1NC(=O)C1CCCCN1C (stereo not given) [Mepivacaine HCl],0.44
